Measured values: publication PMC7862700, “An all-to-all approach to the identification of sequence-specific readers for epigenetic DNA modifications on cytosine”

Key:
Test in all cases: DAPPL (digital affinity profiling via proximity ligation, sequencing); 10 mM Tris-HCl pH 7.5, 50 mM NaCl, 1 mM DTT, 4% glycerol, room temperature, 30 min; GST-TFs on glutathione beads, 16-mer random dsDNA library, 0.1% formaldehyde crosslink after washing; high values mean tight binding
Details in all cases: protein: recombinant; tags: N-terminal GST; dsDNA, one strand shown
FLI1 = biological target: T1, FLI1 (Homo sapiens, UniProt Q01543 1-452)
T1 sequence: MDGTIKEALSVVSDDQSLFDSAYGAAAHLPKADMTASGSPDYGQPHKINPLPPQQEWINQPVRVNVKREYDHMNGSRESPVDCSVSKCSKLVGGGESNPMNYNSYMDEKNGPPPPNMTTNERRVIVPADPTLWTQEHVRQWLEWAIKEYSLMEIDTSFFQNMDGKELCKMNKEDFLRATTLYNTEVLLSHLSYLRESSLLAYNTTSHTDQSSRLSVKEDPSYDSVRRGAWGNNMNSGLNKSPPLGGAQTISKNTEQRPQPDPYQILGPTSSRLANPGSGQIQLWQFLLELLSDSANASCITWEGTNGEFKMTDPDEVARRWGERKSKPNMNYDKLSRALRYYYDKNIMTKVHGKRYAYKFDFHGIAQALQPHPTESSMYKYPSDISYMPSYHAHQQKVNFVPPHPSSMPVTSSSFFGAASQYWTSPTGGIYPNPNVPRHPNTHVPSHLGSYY
Procedure, shortened: (§1)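 Human transcription factors fused to GST were expressed in yeast, captured on glutathione beads, given DNA barcodes and pooled with a GST-only negative control. Pools were incubated with 200 nmole of a 16-mer random double-stranded DNA library in Tris/NaCl/DTT/glycerol buffer at room temperature for 30 min. They were then washed, crosslinked with 0.1% formaldehyde, proximity-ligated (BsaI/T4 ligase, 1 h, 37 °C), PCR-amplified and sequenced on an Illumina NextSeq500. Binding signal is each 6-mer's read frequency for a factor divided by its frequency for the GST control.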

ELK1 = biological target: T2, ELK1 (Homo sapiens, UniProt P19419 1-428)
T2 sequence: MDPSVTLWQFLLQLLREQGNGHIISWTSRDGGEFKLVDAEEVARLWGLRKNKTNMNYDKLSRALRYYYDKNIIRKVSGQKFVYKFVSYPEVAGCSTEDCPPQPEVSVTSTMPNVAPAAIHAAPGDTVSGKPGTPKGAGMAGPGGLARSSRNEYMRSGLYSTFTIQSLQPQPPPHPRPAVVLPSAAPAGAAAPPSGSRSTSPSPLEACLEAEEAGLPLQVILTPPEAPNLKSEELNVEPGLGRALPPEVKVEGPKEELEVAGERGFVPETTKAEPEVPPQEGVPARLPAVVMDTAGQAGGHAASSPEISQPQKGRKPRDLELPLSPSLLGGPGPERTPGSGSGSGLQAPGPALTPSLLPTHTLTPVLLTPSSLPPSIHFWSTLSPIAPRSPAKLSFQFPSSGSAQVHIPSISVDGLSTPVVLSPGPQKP
Procedure, shortened: as §1

GABPA = biological target: T3, GABPA (Homo sapiens, UniProt Q06546 1-454)
T3 sequence: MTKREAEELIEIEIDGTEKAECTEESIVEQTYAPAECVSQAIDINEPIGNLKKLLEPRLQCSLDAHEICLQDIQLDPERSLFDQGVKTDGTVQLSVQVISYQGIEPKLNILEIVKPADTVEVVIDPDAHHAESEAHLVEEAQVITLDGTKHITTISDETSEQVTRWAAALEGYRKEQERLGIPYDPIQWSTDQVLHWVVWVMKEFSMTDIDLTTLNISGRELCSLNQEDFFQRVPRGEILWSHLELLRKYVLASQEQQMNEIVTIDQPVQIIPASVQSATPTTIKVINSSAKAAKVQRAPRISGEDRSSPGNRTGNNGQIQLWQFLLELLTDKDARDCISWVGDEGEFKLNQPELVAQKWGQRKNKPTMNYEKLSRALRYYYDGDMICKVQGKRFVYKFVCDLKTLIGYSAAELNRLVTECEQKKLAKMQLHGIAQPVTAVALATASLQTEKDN
Procedure, shortened: as §1

ERG = biological target: T4, ERG (Homo sapiens, UniProt P11308 1-479)
T4 sequence: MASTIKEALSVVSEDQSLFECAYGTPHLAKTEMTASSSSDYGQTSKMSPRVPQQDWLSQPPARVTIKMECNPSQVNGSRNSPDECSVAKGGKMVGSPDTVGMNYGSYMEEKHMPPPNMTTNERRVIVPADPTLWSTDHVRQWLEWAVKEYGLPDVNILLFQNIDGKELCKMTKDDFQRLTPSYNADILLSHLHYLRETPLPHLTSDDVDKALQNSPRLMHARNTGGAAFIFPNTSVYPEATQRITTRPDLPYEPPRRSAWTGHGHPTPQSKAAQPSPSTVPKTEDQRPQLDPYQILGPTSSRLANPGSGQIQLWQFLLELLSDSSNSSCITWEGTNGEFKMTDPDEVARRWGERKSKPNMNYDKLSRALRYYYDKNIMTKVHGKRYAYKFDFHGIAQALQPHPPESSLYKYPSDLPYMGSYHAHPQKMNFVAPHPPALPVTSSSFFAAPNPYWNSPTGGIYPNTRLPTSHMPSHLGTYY
Procedure, shortened: as §1

ELF1 = ELF1 (Homo sapiens, UniProt P32519 1-619)
Procedure, shortened: as §1

EHF = biological target: T5, EHF (Homo sapiens, UniProt Q9NZC4 1-300)
T5 sequence: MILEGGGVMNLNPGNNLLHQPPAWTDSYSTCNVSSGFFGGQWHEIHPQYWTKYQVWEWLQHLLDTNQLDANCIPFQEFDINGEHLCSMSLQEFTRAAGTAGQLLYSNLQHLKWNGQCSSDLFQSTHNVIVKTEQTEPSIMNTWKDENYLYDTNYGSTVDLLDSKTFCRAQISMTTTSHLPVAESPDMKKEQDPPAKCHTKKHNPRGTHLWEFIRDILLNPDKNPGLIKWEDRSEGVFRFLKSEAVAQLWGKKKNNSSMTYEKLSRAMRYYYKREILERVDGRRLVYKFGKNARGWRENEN
Procedure, shortened: as §1

SPI1 = SPI1 (Homo sapiens, UniProt P17947 1-270)
Procedure, shortened: as §1

SPIB = SPIB (Homo sapiens, UniProt Q01892 1-262)
Procedure, shortened: as §1

ELK3 = biological target: T6, ELK3 (Homo sapiens, UniProt P41970 1-407)
T6 sequence: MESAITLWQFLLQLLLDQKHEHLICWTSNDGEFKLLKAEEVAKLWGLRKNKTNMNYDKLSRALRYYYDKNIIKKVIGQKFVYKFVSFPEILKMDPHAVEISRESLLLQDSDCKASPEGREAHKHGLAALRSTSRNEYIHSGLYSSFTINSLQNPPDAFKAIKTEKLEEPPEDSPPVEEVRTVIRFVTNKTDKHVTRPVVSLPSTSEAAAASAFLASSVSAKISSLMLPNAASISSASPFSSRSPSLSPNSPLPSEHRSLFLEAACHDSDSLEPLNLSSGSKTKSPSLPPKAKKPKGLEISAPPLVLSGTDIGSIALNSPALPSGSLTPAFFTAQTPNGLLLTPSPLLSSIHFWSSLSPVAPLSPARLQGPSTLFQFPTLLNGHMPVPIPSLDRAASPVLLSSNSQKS
Procedure, shortened: as §1

Sequence of ELF1 (P32519 whole entry): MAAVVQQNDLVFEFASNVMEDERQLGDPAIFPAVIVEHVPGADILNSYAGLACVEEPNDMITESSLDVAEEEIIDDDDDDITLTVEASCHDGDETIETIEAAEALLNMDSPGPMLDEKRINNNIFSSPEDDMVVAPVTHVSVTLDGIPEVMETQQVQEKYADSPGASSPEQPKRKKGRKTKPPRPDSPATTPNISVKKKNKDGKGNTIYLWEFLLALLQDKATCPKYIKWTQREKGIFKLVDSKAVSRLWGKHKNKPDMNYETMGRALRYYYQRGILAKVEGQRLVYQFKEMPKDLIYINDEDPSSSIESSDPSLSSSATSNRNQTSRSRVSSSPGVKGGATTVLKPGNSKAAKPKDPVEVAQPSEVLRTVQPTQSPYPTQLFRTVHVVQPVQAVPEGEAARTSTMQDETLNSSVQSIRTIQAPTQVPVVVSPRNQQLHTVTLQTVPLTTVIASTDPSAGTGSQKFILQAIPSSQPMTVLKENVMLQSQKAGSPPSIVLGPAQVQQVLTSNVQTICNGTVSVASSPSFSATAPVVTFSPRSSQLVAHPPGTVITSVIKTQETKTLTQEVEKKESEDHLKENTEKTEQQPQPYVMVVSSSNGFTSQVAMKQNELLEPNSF
Sequence of SPIB (Q01892 whole entry): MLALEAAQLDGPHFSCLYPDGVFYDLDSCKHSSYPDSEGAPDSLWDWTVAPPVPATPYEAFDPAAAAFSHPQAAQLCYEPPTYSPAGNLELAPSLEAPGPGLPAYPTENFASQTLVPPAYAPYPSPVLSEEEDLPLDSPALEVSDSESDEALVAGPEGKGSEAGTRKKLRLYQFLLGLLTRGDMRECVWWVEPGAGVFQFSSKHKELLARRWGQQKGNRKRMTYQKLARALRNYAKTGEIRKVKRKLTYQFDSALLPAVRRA

| Sequence | binding signal (FLI1) | binding signal (ELK1) | binding signal (GABPA) | binding signal (ERG) | binding signal (ELF1) | binding signal (EHF) | binding signal (SPI1) | binding signal (SPIB) | binding signal (ELK3) |
| --- | --- | --- | --- | --- | --- | --- | --- | --- | --- |
| ATACTC | 1.29 fold enrichment (6-mer frequency, TF over GST control) | 1.32 fold enrichment (6-mer frequency, TF over GST control) | 1.48 fold enrichment (6-mer frequency, TF over GST control) | 1.3 fold enrichment (6-mer frequency, TF over GST control) | 1.38 fold enrichment (6-mer frequency, TF over GST control) | 1.33 fold enrichment (6-mer frequency, TF over GST control) | 1.26 fold enrichment (6-mer frequency, TF over GST control) | 1.32 fold enrichment (6-mer frequency, TF over GST control) | 1.3 fold enrichment (6-mer frequency, TF over GST control) |
| GGAAGC | 1.5 fold enrichment (6-mer frequency, TF over GST control) | 1.64 fold enrichment (6-mer frequency, TF over GST control) | 1.45 fold enrichment (6-mer frequency, TF over GST control) | 1.85 fold enrichment (6-mer frequency, TF over GST control) | 1.39 fold enrichment (6-mer frequency, TF over GST control) | 1.68 fold enrichment (6-mer frequency, TF over GST control) | 1.74 fold enrichment (6-mer frequency, TF over GST control) | 1.63 fold enrichment (6-mer frequency, TF over GST control) | 1.77 fold enrichment (6-mer frequency, TF over GST control) |
| AAGTGC | 1.32 fold enrichment (6-mer frequency, TF over GST control) | 1.33 fold enrichment (6-mer frequency, TF over GST control) | 1.13 fold enrichment (6-mer frequency, TF over GST control) | 1.32 fold enrichment (6-mer frequency, TF over GST control) | 1.28 fold enrichment (6-mer frequency, TF over GST control) | 1.34 fold enrichment (6-mer frequency, TF over GST control) | 1.67 fold enrichment (6-mer frequency, TF over GST control) | 1.34 fold enrichment (6-mer frequency, TF over GST control) | 1.39 fold enrichment (6-mer frequency, TF over GST control) |
| ACAATG | 1.1 fold enrichment (6-mer frequency, TF over GST control) | 1.06 fold enrichment (6-mer frequency, TF over GST control) | 1.17 fold enrichment (6-mer frequency, TF over GST control) | 1.14 fold enrichment (6-mer frequency, TF over GST control) | 1.15 fold enrichment (6-mer frequency, TF over GST control) | 1.09 fold enrichment (6-mer frequency, TF over GST control) | 1.06 fold enrichment (6-mer frequency, TF over GST control) | 1.16 fold enrichment (6-mer frequency, TF over GST control) | 1.08 fold enrichment (6-mer frequency, TF over GST control) |
| GATCCC | 1.16 fold enrichment (6-mer frequency, TF over GST control) | 1.16 fold enrichment (6-mer frequency, TF over GST control) | 1.15 fold enrichment (6-mer frequency, TF over GST control) | 1.23 fold enrichment (6-mer frequency, TF over GST control) | 1.27 fold enrichment (6-mer frequency, TF over GST control) | 1.17 fold enrichment (6-mer frequency, TF over GST control) | 1.11 fold enrichment (6-mer frequency, TF over GST control) | 1.17 fold enrichment (6-mer frequency, TF over GST control) | 1.14 fold enrichment (6-mer frequency, TF over GST control) |
| CTGTGC | 1.09 fold enrichment (6-mer frequency, TF over GST control) | 1.18 fold enrichment (6-mer frequency, TF over GST control) | 1.12 fold enrichment (6-mer frequency, TF over GST control) | 1.11 fold enrichment (6-mer frequency, TF over GST control) | 1.14 fold enrichment (6-mer frequency, TF over GST control) | 1.02 fold enrichment (6-mer frequency, TF over GST control) | 1.02 fold enrichment (6-mer frequency, TF over GST control) | 1.13 fold enrichment (6-mer frequency, TF over GST control) | 1.09 fold enrichment (6-mer frequency, TF over GST control) |
| CCTCTG | 1.57 fold enrichment (6-mer frequency, TF over GST control) | 1.75 fold enrichment (6-mer frequency, TF over GST control) | 1.63 fold enrichment (6-mer frequency, TF over GST control) | 1.62 fold enrichment (6-mer frequency, TF over GST control) | 1.65 fold enrichment (6-mer frequency, TF over GST control) | 1.67 fold enrichment (6-mer frequency, TF over GST control) | 1.63 fold enrichment (6-mer frequency, TF over GST control) | 1.6 fold enrichment (6-mer frequency, TF over GST control) | 1.58 fold enrichment (6-mer frequency, TF over GST control) |
| GAAACG | 1.17 fold enrichment (6-mer frequency, TF over GST control) | 1.26 fold enrichment (6-mer frequency, TF over GST control) | 1.2 fold enrichment (6-mer frequency, TF over GST control) | 1.38 fold enrichment (6-mer frequency, TF over GST control) | 1.18 fold enrichment (6-mer frequency, TF over GST control) | 1.19 fold enrichment (6-mer frequency, TF over GST control) | 1.17 fold enrichment (6-mer frequency, TF over GST control) | 1.25 fold enrichment (6-mer frequency, TF over GST control) | 1.27 fold enrichment (6-mer frequency, TF over GST control) |
